Only some compounds are listed: those with a hit (about 5.3% of all), similar ones and a draw of the others.
IMPase Li cell = cell-permeable IMPase inhibitors with lithium potentiation. CHO-M1 cells, IP1 TR-FRET (IP-One), carbachol + lithium. Potency, µM (top dose mostly 59.4 µM), for the others: at the top dose activity, negative = IMPase inhibition, actives largely listed as inhibitors. actives 0.35% (n = 210,000);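 also: IP1 builds up when IMPase is blocked and the TR-FRET signal falls; potency is read from the fitted curve at half-maximal effect; plate controls were basal vehicle for no effect and high inhibitor control for full effect; nearly all actives have a fitted effect of over 50% in size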
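Steps: plate 2000 CHO-M1 cells per well and culture 16–30 h; add compound and lithium; incubate 30 min, 37C; add d2-IP1 tracer and Eu cryptate anti-IP1 antibody in lysis buffer; read after 10 min at room temperature.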
IMPase inh = membrane-permeable compound that blocks inositol monophosphatase; inhibition (IP1 accumulation), % at 46.1 µM; 120,000 tested, under 10 active; P97697; CHO-M1 cells, IP1 accumulation, HTRF TR-FRET ratio; AID 901; active = well fitted curve in the direction sought with a large enough effect in the signal ratio, not every such curve was filed as active; inconclusive = small, poorly fitted or top-dose-only effect, or a change in a side signal; inactive = no such curve, though single readings can be large or run the other way; the % refers to the signal ratio;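 also: cells stimulated with carbachol in lithium chloride buffer; plate controls were DMSO basal wells for no effect and reference inhibitor wells for full effect; higher means more IMPase inhibition seen as more IP1 and lower FRET ratio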
Target sequence (P97697 whole entry, looked up): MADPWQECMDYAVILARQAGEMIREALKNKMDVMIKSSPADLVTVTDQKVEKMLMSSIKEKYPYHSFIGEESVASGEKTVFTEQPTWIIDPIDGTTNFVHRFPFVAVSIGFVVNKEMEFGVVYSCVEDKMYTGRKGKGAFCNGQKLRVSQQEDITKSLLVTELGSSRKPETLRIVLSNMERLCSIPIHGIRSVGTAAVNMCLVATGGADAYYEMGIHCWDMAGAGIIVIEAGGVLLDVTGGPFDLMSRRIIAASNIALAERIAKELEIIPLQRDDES
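Seeded CHO-M1 cells were dosed with compound at up to 46 uM, stimulated with carbachol for 30 min, then lysed in IP-One detection reagents. Higher IP1 lowers the TR-FRET signal.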
ALOX15B inhib = 15-hLO-2 (ALOX15B) enzyme inhibition | O15296 | purified 15hLO-2, xylenol orange hydroperoxide absorbance | AID 881 | Potency, µM (series often up to 57.1 µM), without a hit: at the highest dose activity change, negative = inhibition, most hits filed as inhibitors | actives 0.56% (n = 110,000); also: potency is read from the fitted curve at half-maximal effect; nearly all actives have a fitted effect of over 60% in size
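Enzyme 50 nM, AA 45 uM, 25 mM Hepes pH 7.5 + 0.01% Triton X-100; cpd preinc 15 min RT, rxn 90 min RT; stop/detect with 200 uM XO + 300 uM Fe(II) in 50 mM H2SO4, 30 min; A573/A405.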
PNC assembly inh = perinucleolar compartment assembly inhibition. PC3M PTB-GFP, PNC prevalence imaging, 16 h; stronger effect = lower value. activity change (PNC), negative = inhibition, % at 10 µM. actives 3.1% (n = 140,000). AID 2417;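 active = readout at or below -70, meaning at least 70% loss of cells showing the perinucleolar compartment, a nuclear body marking cancer cells; inconclusive = readout between -30 and a set limit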;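 also: plate controls were DMSO wells for no effect and camptothecin positive control wells for full effect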
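Read-out is percentage of cells bearing a perinucleolar compartment, from automated 20x imaging of fixed, Hoechst-stained PC3M PTB-GFP cells. Cells were seeded 4 h, then exposed 16 h to compound (23 nl of library stock) in duplicate plates.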
HPGD inh = inhibitors of human 15-hydroxyprostaglandin dehydrogenase (HPGD); P15428; purified HPGD, NADH fluorescence kinetic, PGE2 substrate; Potency, µM, for the others: at the top dose activity change, negative = inhibition, actives largely listed as inhibitors; actives 4.3% (n = 150,000); active = well fitted inhibition curve with a large enough effect, not every such curve was filed as active; inconclusive = small, poorly fitted or top-dose-only effect, or another doubt; inactive = no such curve, though single readings can be large or run the other way; also: potency is read from the fitted curve at half-maximal effect
Target sequence (P15428 whole entry, looked up): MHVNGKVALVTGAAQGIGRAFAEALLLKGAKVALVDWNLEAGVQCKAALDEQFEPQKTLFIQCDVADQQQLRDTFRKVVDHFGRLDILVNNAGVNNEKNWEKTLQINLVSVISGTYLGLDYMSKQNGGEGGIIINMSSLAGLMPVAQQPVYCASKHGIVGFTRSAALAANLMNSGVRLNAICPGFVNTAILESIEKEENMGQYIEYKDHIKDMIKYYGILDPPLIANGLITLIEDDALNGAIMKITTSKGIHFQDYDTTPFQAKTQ
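NADH formation kinetics: reaction with 30 uM PGE2 and 1 mM NAD+ (final), 20 nM enzyme, Tris-HCl pH 8 with Tween 20, after 15 min compound preincubation at room temperature. Fluorescence change, last versus first of five reads.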
ALOX12 inhib = blocks human 12-lipoxygenase activity; AID 1452; Potency, µM (highest dose often 57.1 µM), inactives show at the highest dose activity change, negative = inhibition, hits mostly inhibitors; purified 12-hLO, xylenol orange hydroperoxide absorbance; actives 0.12% (n = 150,000); P18054; also: potency is read from the fitted curve at half-maximal effect; nearly all actives have a fitted effect of over 55% in size
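Hydroperoxide formation by human 12-lipoxygenase from 40 uM arachidonic acid was followed colorimetrically via ferric-xylenol orange complex, using the 573/405 nm absorbance ratio. Enzyme concentration was 150 nM, with 30 min reaction at room temperature.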
* hit, by the source's call; ? = inconclusive; · = not tested or not shown; [ ] = remark or other dose. Unless noted, calls follow the shape of the dose curve; as a rule, active = well fitted curve in the direction sought with a large enough effect; inconclusive = small, poorly fitted or top-dose-only effect, or another doubt; inactive = no such curve, though single readings can be large; an effect the other way counts as inactive or inconclusive. Unless noted, % is scaled to controls: 0 for no effect and ±100 for the full control effect.

SMILES	IMPase Li cell	IMPase inh	ALOX15B inhib	PNC assembly inh	HPGD inh	ALOX12 inhib
CC(=O)[C@H]1CC[C@@H]2[C@]1(C)CC=C1[C@@]23C=C[C@]2(C[C@H](O)CC[C@@]12C)[C@H](C(=O)O)[C@@H]3C(=O)O	-1%	·	·	·	-6%	·
CCN(CC)c1ccc(C=C2C(=O)OC3(CCCCC3)OC2=O)cc1	10%	·	·	·	·	·
CCCOc1ccc(Br)cc1/C=N/O	6%[38.3 µM]	7	0%	-17	10µM*	-18%
C=CCn1c(SCC(=O)NCCOC)nnc1-c1cc2c(s1)CCC(CC)C2 (stereo not drawn)	2%	4	·	-20	18µM*	-2%
C[C@@H](C(=O)O)c1ccc(C[C@@H]2CCCC2=O)cc1	·	3	-4%	·	·	-4%
Brc1ccc(C=Nc2ccc3c(c2)OCCOCCOCCO3)s1	-11%	·	·	-26	-7%	0%
COc1ccc(OCC(O)Cn2c(Nc3ccccc3)nc3c2c(=O)n(C)c(=O)n3C)cc1 (stereo not drawn)	-6%[38.3 µM]	6	-7%	-83*	-23%	1%
O=C(CSc1nc2ncc(Br)cc2[nH]1)c1ccc([N+](=O)[O-])cc1	1%	-5	·	?	8.9µM*	-4%
CC1=C/C(=C/N(C)c2ccccc2)C(=O)S1	0%[38.3 µM]	1	-26%	-24	32µM*	-15%
Cc1[nH][nH]c(=O)c1C(c1ccccc1[N+](=O)[O-])C(C#N)C#N (stereo not drawn)	-3%	·	·	·	·	·
CC1Oc2ccccc2OC1(O)c1ccc2ccccc2n1 (stereo not drawn)	6%	5	·	?	-18%	-1%
Cc1cc(N(CC(=O)NC(C)C)S(C)(=O)=O)ccc1Br	5%	·	·	-30	-22%	2%
COc1cccc(-n2nnc3c(=O)n(CC(=O)NCC4CCCO4)cnc32)c1 (stereo not drawn)	26%[38.3 µM]	10	2%	?	16µM*	-3%
COc1ccc2[nH]c(=O)c(C(c3nnnn3C(C)(C)C)N(Cc3ccco3)CC3CCCO3)cc2c1 (stereo not drawn)	16µM*	2	-5%	-1	?	-8%
CCCCOc1ccc(C(=O)C(CN2CCOCC2)c2ccccc2)cc1 (stereo not drawn)	6%	18	·	?	-3%	-1%
COc1ccc(CCN2C(=O)C(O)=C(C(=O)c3ccco3)C2c2cccs2)cc1OC (stereo not drawn)	6.3µM*	?	-1%	-11	-18%	-5%
CCCCNC(=O)COC(=O)c1cc(Br)ccc1Cl	2%	5	·	0	?	-3%
N#CC(=C(/N)Sc1ccccc1N)/C(C#N)=C(/N)Sc1ccccc1N	18%	3	?	·	28µM*	?
CCCOc1ccc(/C(O)=C2/C(=O)C(=O)N(CCCOC)C2c2cccnc2)cc1 (stereo not drawn)	10µM*	-12	-1%	-1	-17%	-2%
Cc1cc(=O)[nH]c(SCC(=O)Nc2nnc(CC(C)C)s2)n1	17%[38.3 µM]	10	-4%	2	32µM*	-4%
CC1(C)Cc2c(c(N3CCOCC3)nc3snc(Br)c23)CO1	-21%[38.3 µM]	-4	-11%	-84*	-13%	-3%
CCOC(=O)c1c(NC(=O)COC)sc2c1CCCC2	12%[38.3 µM]	-8	-1%	-84*	-15%	-1%
CC1=CC(C)C(C(=O)O)C(C(=O)O)C1 (stereo not drawn)	16%[38.3 µM]	-9	-3%	-81*	-9%	6%
CCOc1ccc(-c2cc(C(=O)N/N=C/c3ccc(O)c(OC)c3)[nH]n2)cc1	·	·	·	·	-14%	2%
COc1cc(C)c(NC(=O)C(=S)NCCc2ccccc2)cc1C	17%	·	·	·	·	·
SMILES	IMPase Li cell	IMPase inh	ALOX15B inhib	PNC assembly inh	HPGD inh	ALOX12 inhib
COc1cc2cc(C#N)c(SCC(=O)N3CCOCC3)nc2cc1OC	3%	3	·	-100*	-28%	-1%
COc1cccc(C(c2c(C)[nH]n(-c3ccccc3)c2=O)c2c(C)[nH]n(-c3ccccc3)c2=O)c1OC	0%	·	·	6	22µM*	-2%
CC1(C)N=C(N)N=C(N)N1CCCCc1ccccc1	7%	·	5%[11.4 µM]	·	3%	5%[11.4 µM]
CCN(CC)S(=O)(=O)c1ccc(N2CCCCC2)c(NC(=O)/C(C#N)=C/c2ccc(OC)cc2)c1	2%	·	·	-10	-18%	-2%
Cc1nn(CC(=O)c2ccccc2)c(=O)c2nn(-c3ccccc3F)c(C)c12	-5%	·	·	13	-3%	-2%
Cn1c(SCCCC(=O)c2ccc(Br)cc2)nnc1-c1ccncc1	27%[38.3 µM]	1	2%	5	18µM*	4%
Cc1ccccc1Oc1ccc(-c2nc(N)nc(N)n2)cc1	6%[38.3 µM]	-6	34%	?	25µM*	0%
O=C(CN1CCN(c2ccc(O)cc2)CC1)NC(=O)NCc1ccco1	·	-5	·	58	·	-8%
Cc1ccc(-c2cc(-c3ccc(Cl)cc3)c(C#N)c(N)n2)o1	0%[38.3 µM]	2	6.3µM*	-23	?	11µM*
O=C(O)Cc1ccc(C(=O)c2ccccc2F)s1	3%[38.3 µM]	-6	-14%	47	16µM*	1%
CCOc1ccc(CN2CCN(C3CCSCC3)CC2CCO)cc1 (stereo not drawn)	18%	·	·	·	·	·
O=C(NCCSCc1ccco1)Nc1cccc(Cl)c1	23%[38.3 µM]	6	-11%	-84*	-7%	2%
COc1ccc(OC)c(N(CC(=O)Nc2cccnc2)S(=O)(=O)c2ccccc2)c1	13%[38.3 µM]	5	-5%	5	7.9µM*	2%
C[C@@H](C1=C(CCN(C)C)Cc2ccccc21)c1ccccn1	36%	17	38%	·	-14%	2%
COc1ccccc1NC(=O)CSc1nnc(CCNC(=O)c2ccc(C)cc2)n1C	-1%	·	·	·	·	·
CCCC(C)C(=O)Nc1ccncc1 (stereo not drawn)	2%	-7	·	-100*	-10%	9%
CCCCCCn1c(SCC(=O)OC)nc2c1c(=O)[nH]c(=O)n2C	24%[38.3 µM]	6	-11%	-10	7.9µM*	-6%
O=C(Nc1nc(=S)ss1)c1c(F)cccc1F	-4%[38.3 µM]	-6	·	-27	?	5%
Cc1nn(Cc2ccc(Cl)cc2)c(C)c1NC(=O)C1CC=CCC1C(=O)O (stereo not drawn)	10%[38.3 µM]	-1	-2%	?	-8%	7%
CCC1(C)Cc2c(sc(NC(=O)CCC(=O)O)c2C#N)CO1 (stereo not drawn)	-12%[38.3 µM]	-7	0%	?	-8%	-1%
CC(C)=Cc1oc2ccc([N+](=O)[O-])cc2c1N1CC(C)OC(C)C1 (stereo not drawn)	-3%	·	·	·	·	·
COc1ccc2c(c1OC)C(=O)OC2Nc1ncccc1C (stereo not drawn)	-2%[38.3 µM]	1	0%	35	-14%	4%
O=C(c1ccccc1CCc1ccccc1)N1CCN(c2ccccn2)CC1	5%[38.3 µM]	1	5%[2.29 µM]	-84*	?	-3%
Cc1cc2c(cc(C(=O)OCC(=O)NCc3ccco3)n2C)s1	-13%[38.3 µM]	3	-23%	23	14µM*	-2%
Cc1ncc(N=Nc2ccccc2Cl)c(-c2ccccc2)n1	6%[38.3 µM]	8	·	29	?	-1%

From PubChem BioAssay
